# CYP2C19 inhib: blocks human cytochrome P450 2C19. P33261. AID 778. 96,000 compounds, 21% hits. inhibition, % at 5 µM. CYP2C19 Supersomes, luciferin-H EGE luminescence, 30 min;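 active = CYP2C19 inhibition above a set limit at 5 µM in the primary screen, cut at about 50% in these data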;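 note: plate controls were negative control wells for no effect and 2.5 mM tranylcypromine positive control for full effect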
# D1 allo mod: D1 dopamine receptor (human) allosteric modulation; B-score at 10 µM; 58,000 compounds, 5.9% hits; HEK293 D1, CRE-luciferase, dopamine EC30 potentiation; actives deviate in either direction; AID 641; P21728;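 active = luminescence count or its row- and column-corrected plate score outside the 99.7% band of the plate's sample wells, on either side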
# Target sequence (P21728 whole entry, looked up): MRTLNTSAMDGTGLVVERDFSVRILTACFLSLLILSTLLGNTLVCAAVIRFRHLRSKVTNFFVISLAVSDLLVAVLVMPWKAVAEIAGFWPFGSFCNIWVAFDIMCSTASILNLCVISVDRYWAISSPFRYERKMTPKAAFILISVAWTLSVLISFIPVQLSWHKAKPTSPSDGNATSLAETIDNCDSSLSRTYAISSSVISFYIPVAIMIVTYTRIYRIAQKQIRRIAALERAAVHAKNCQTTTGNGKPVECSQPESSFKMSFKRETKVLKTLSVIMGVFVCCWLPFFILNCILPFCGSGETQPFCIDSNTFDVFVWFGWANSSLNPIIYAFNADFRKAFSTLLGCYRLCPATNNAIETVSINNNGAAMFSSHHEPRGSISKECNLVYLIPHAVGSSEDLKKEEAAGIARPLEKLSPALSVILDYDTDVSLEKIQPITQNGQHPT
# CYP2C9 act: CYP2C9 (human) activation; P11712; 96,000 compounds, 1.4% hits; recombinant CYP2C9, luciferin-H conversion, luminescence; stronger effect = higher value; factor 1 = untreated enzyme, 0 = blocked; activation factor at 5 µM;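 active = activation factor of 2 or more for CYP2C9 at a 5 µM dose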;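 note: 0 = sulfaphenazole-blocked wells and 1 = vehicle-only wells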
# CYP2C9 inhib: human CYP2C9 inhibition; P11712; CYP2C9 Supersomes, luciferin-H conversion, luminescence; inhibition, % at 5 µM; 96,000 compounds, 20% hits; AID 777;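 active = blocking of liver enzyme CYP2C9 beyond about 50% at 5 µM, limit read from the data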
# hDAT+cocaine: modulates human dopamine transporter uptake under cocaine; 110,000 compounds, 1.3% hits; LLC-PK1 hDAT cells, [14C]-dopamine uptake with cocaine IC80; actives deviate in either direction; AID 449768; B-score at 10 µM; Q01959;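 active = Z score or B-score, a plate-position-corrected score, falls beyond the plate's 99.7% confidence bounds, in either direction; inactive = both scores lie inside the 99.7% bounds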;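 note: scored against the spread of the other compound wells on the same plate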
# CYP2C19 activ: activators of human cytochrome P450 2C19. recombinant CYP2C19, luciferin-H EGE luminescence; stronger effect = higher value; 0 = fully inhibited enzyme, 1 = untreated enzyme. activation factor at 5 µM. 96,000 tested, under 10 active;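 active = activation factor of at least 2 at 5 µM in the primary screen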;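 note: 0 = wells with 2.5 mM tranylcypromine and 1 = vehicle-only wells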
# Active calls of the source: *; . = no result shown. Rows were chosen to be rich in hits. Some 28% of all compounds tested hit in one or more screens of this group.
SMILES,CYP2C19 inhib,D1 allo mod,CYP2C9 act,CYP2C9 inhib,hDAT+cocaine,CYP2C19 activ
Cc1oc(-c2nc3ccccc3n2C)cc1C(=O)c1ccccc1,.,-3.8*,.,.,-0.039,.
CCOC(=O)N1CCC(NC(=O)Cn2c3c(c(-c4ccccc4Cl)cc2=O)CCC3)CC1,46,-0.91,0.5,54*,1.9,0.5
Cc1cccc(NC(=O)/C(=C\c2ccco2)NC(=O)c2cccs2)c1,14,.,0.9,13,0.0015,0.9
O=C(CSc1nc(-c2ccco2)cc(C(F)(F)F)n1)Nc1ccc(C(=O)N2CCCCC2)cc1,55*,.,0.1,85*,1.3,0.4
Cc1cc(C)n2nc(SCc3nc4ccccc4[nH]3)nc2n1,71*,2.2,0.8,20,0.32,0.3
CCC(C)c1ccc(O)c(NC(=O)c2cncc(Br)c2)c1 (configuration not stated),39,1.1,0.5,50*,-0.45,0.6
O=C1NC(=O)c2cc(NC(=O)C3CCCCC3)ccc21,3,-0.23,1,-3,0.5,1
Cc1sc2nc(SCC(=O)NCc3ccco3)n(C)c(=O)c2c1C,28,-2.6*,0.7,34,-0.68,0.7
Cc1ccc2cc(C)c(N3CCN(c4ccccn4)CC3)nc2c1,77*,0.24,0.3,70*,-0.51,0.2
Cc1cc(C)c(Cn2c(=O)n(CCCC(=O)NCc3ccco3)c(=O)c3sccc32)c(C)c1,27,.,0.4,61*,0.59,0.7
COc1ccc(C(C(=O)NC2CCCCC2)N(C(=O)c2cccs2)c2ccc3c(c2)OCO3)cc1 (configuration not stated),26,.,0.5,53*,-0.5,0.7
CC(C)(C)OC(=O)NCCc1nnc(S(=O)(=O)Cc2ccc(Cl)cc2Cl)o1,77*,-0.32,0.2,80*,-2.3,0.2
CC(C)Cc1nc(N2CCCCC2)c(C#N)c2c1CCC2,0,0.2,1,3,-0.047,1
O=C(Cn1cnc2ccccc2c1=O)c1ccccc1,.,.,.,.,-1,.
CC(=O)Nc1cc2c(cc1NC(=O)c1cnccn1)OCCO2,30,.,1,-3,-1.9,0.7
CCC(=O)N1c2ccc(S(=O)(=O)CCC(=O)NCCC3=CCCCC3)cc2CC1C (configuration not stated),21,-0.071,0.4,61*,0.12,0.8
Cn1c(C(=O)NC2CCCCC2)cc2sccc21,55*,-0.52,0.8,18,-0.74,0.4
CC(C)N(CCO)C(=O)C(c1ccccc1)c1ccccc1,90*,0.16,0.4,59*,-1.4,0.1
CCOc1ccc2[nH]c(=O)c(CN(Cc3cccs3)Cc3nnnn3C(C)(C)CC)cc2c1,40,1.1,0.6,37,0.41,0.6
CCN1CCN(Cc2nc3c(c(=O)n(C)c(=O)n3C)n2Cc2cccc3ccccc23)CC1,6,-0.041,0.9,8,2.3,0.9
Cc1cccc2cc3c(nc12)SC(=NCC1CCCO1)N(Cc1ccco1)C3 (configuration not stated),23,-0.19,0.4,57*,0.22,0.8
O=S(=O)(Nc1ccn(-c2ccccc2)n1)c1ccc(Br)cc1,72*,0.38,0,99*,-2.6,0.3
O=c1[nH]c2ccccc2n1CCCSc1cnc2ccccc2n1,63*,2.3,0.2,85*,0.93,0.4
O=C1c2ccccc2C(=O)N1CCn1c(=O)oc2ccccc21,32,0.25,1.1,-9,-1.4,0.7
COc1ccc(S(=O)(=O)NCCC(C)C)cc1OC,96*,.,3.4*,-237,-1.5,0
SMILES,CYP2C19 inhib,D1 allo mod,CYP2C9 act,CYP2C9 inhib,hDAT+cocaine,CYP2C19 activ
CCOC(=O)c1c(C)oc2ccc(O)cc12,8,.,2.7*,-170,1.2,0.9
Cc1nn(C)c(C)c1Sc1ccc(Br)cc1,64*,-1.2,0.8,25,0.35,0.4
COc1ccccc1NC(=O)N(Cc1ccco1)Cc1cc2c(C)ccc(C)c2[nH]c1=O,.,.,.,.,2.3,.
CC1(C)CC(=O)C2=C(C1)OC(=O)C2(NC(=O)c1cccs1)C(F)(F)F (configuration not stated),-15,-0.59,0.4,56*,-0.0074,1.1
CCCCC1=CC2=C(c3ccco3)C(=O)C(C)(OC(=O)c3ccc(OC)cc3)C(=O)C2=CN1CC(C)C (configuration not stated),.,.,.,.,0.62,.
COc1ccc(S(=O)(=O)N2CCCCC2)cc1C(C)C,31,-1.8,0.8,22,-0.065,0.7
COc1cc(CO)cc(Br)c1OCc1cccnc1,80*,-3.1*,2.1*,-109,-0.97,0.2
CCN(Cc1ccccc1)S(=O)(=O)c1ccc(S(=O)(=O)N2CCN(CCC#N)CC2)cc1,-26,-0.58,1,-3,1.1,1.3
Cc1sc2nc3c(C(=O)N4CCN(c5ncccn5)CC4)cccn3c(=O)c2c1C,.,-0.74,.,.,.,.
CC1(C)CC(=O)C2=C(C1)c1c(ccc3ccccc13)NC2c1ccc(Br)o1 (configuration not stated),75*,.,0,96*,0.24,0.3
CC(C)(CO)NCc1cc(Br)ccc1OCc1ccccc1,44,.,0.8,16,-1.1,0.6
Cc1oc(-c2ccc(Cl)cc2)[n+]([O-])c1C,3,-0.69,0.8,15,0.19,1
O=C(NCc1cccs1)C1CCN(S(=O)(=O)N2CCCC2)CC1,-3,-0.28,1.1,-7,-0.41,1
COc1ccccc1CN(C(=O)Cc1cccs1)C(C(=O)NC1CCCC1)c1ccncc1 (configuration not stated),77*,.,0.5,50,-1.1,0.2
COc1ccc(Cn2nnnc2C(c2cccs2)N2CCN(c3ccc([N+](=O)[O-])cc3)CC2)cc1 (configuration not stated),63*,.,0.3,73*,-0.044,0.4
Cn1c(=O)c2c(nc(CN3CCC(C(N)=O)CC3)n2CCc2ccccc2)n(C)c1=O,-14,0.37,1.1,-14,0.67,1.1
COc1ccc(N2C(=O)CC(Nc3ccc(C)cc3)C2=O)cc1 (configuration not stated),14,.,0.3,74*,1.1,0.9
C=C(C)c1ccc(C(C)(C)NC(=O)N(Cc2ccccc2)Cc2ccco2)cc1,-12,.,1.1,-10,0.052,1.1
Fc1ccc(C2CC(c3ccccc3)n3ncnc3N2)cc1 (configuration not stated),88*,1.5,0.8,22,-0.27,0.1
O=C(CSc1nnc2c(Cl)cc(C(F)(F)F)cn12)Nc1ccc2c(c1)OCO2,30,.,0.7,32,-0.64,0.7
C=CCOC(=O)C1=C[C@@H](c2coc3ccccc3c2=O)[C@H](CCCO)[C@@H](OCC)O1,.,.,.,.,0.51,.
Cc1ccc2c(CC(=O)OC3CCOC3=O)coc2c1 (configuration not stated),37,0.33,0.8,18,-1.1,0.6
COc1cc(-c2nc(Cc3ccccc3Cl)no2)cc(OC)c1OC,26,.,0.9,14,0.059,0.7
COc1cc2c(cc1OC)-c1nnc(C)n1C(C)(C)C2,-26,.,1.3,-26,0.15,1.3

# Screening results (PubChem)
